Measured values: PubChem BioAssay (Tox21)
Results filed as inconclusive are left out. Entries that show only a call come without a potency. Calls of active or inactive are those of the source. Unless noted, calls follow the shape of the dose curve; as a rule, active = well fitted curve in the direction sought with a large enough effect in the repeat runs; inconclusive = weak or mixed curves; inactive = no such curve, though single readings can be large; an effect the other way counts as inactive or inconclusive.

Key:
[1] = qHTS assay to identify small molecule antagonists of the estrogen receptor alpha (ER-alpha) signaling pathway using the BG1 cell line in the presence of 0.1 nM 17-beta-estradiol - cell viability counter screen (AID 1259241); also: nearly all actives have a fitted effect of over 40% in size
Outline: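 Cytotoxicity counter-screen: live-cell protease activity measured by fluorescence (30 min reagent step) in the same wells. Cells were VM7Luc4E2 with endogenous ER-alpha and ERE-driven luciferase, treated 22 hr at 37C alongside 0.1 nM 17beta-estradiol final.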

[2] = qHTS assay to identify small molecule antagonists of the androgen receptor (AR) signaling pathway using the MDA cell line in the presence of 0.5 nM R1881 - cell viability counter screen (AID 1259242); also: nearly all actives have a fitted effect of over 45% in size
Outline: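 Concentration-response screen of compounds for toxicity in MDA-kb2 reporter cells: 16 hr at 37C with 0.5 nM R1881, endpoint live-cell protease fluorescence measured in the reporter wells.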

[3] = qHTS assay to identify small molecule HDAC inhibitors (AID 1259364);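 also: wild-type HCT-116 cells with endogenous class I/II HDAC activity; top concentration of the series differs between compounds; nearly all actives have a fitted effect of over 45% in size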
Outline: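 Screening used wild-type human colon HCT-116 cells incubated overnight, dosed with compounds for 2 hours, and assayed with a homogeneous luminogenic HDAC I/II reagent for 30 minutes at room temperature.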

[4] = qHTS assay to identify small molecule HDAC inhibitors - cell viability counter screen (AID 1259365); also: series mostly up to about 92 µM; nearly all actives have a fitted effect of over 50% in size
Outline: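 CellTiter-Glo luminescence (30 min, room temperature) reported viability after a 2 h compound exposure at 37 C. Cells: wild-type HCT-116, 1,500 per well, seeded the night before.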

[5] = qHTS assay to identify small molecule agonists of the sonic hedgehog signaling (Shh) pathway - cell viability counter screen (AID 1259366); also: nearly all actives have a fitted effect of over 50% in size
Outline: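 Cytotoxicity counter screen: CellTiter-Fluor reagent added after 23 h compound exposure, then 1 h at 37C and fluorescence read. Cells were 3T3 Gli1-Luc, seeded 2,000 per well and dosed 4 h post-plating.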

[6] = qHTS assay to identify small molecule antagonists of the sonic hedgehog signaling (Shh) pathway - cell viability counter screen (AID 1259367); also: nearly all actives have a fitted effect of over 55% in size
Outline: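 Fluorescence read-out (CellTiter-Fluor, 1 hr at 37C) taken after 23 hr compound treatment of 3T3 Gli1-Luc cells stimulated with conditioned medium. Cells were seeded at 2,000 per well and pre-incubated 4 hr.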

[7] = qHTS assay to identify small molecule agonists of the sonic hedgehog signaling (Shh) pathway (AID 1259368; calls by dose curve;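 also: NIH/3T3-derived 3T3Gli1-Luc cells carrying a stable Gli1-driven firefly luciferase reporter; series mostly up to about 92 µM; nearly all actives have a fitted effect of over 15% in size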)
Outline: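 Hedgehog pathway agonism scored by increased firefly luciferase luminescence in 3T3Gli1-Luc cells treated 24 hr at 37 C; detection used a 30 min room-temperature reagent incubation.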

[8] = molecular target: Estrogen receptor beta (Homo sapiens) (UniProt Q92731); experiment: qHTS assay to identify small molecule agonists of the estrogen receptor beta (ER-beta) signaling pathway (AID 1259377; active = well fitted activation curve with a large enough effect in the signal ratio in the repeat runs, not every such curve was filed as active; the % refers to the signal ratio)
Sequence of Estrogen receptor beta (Homo sapiens) (Q92731 whole entry, looked up): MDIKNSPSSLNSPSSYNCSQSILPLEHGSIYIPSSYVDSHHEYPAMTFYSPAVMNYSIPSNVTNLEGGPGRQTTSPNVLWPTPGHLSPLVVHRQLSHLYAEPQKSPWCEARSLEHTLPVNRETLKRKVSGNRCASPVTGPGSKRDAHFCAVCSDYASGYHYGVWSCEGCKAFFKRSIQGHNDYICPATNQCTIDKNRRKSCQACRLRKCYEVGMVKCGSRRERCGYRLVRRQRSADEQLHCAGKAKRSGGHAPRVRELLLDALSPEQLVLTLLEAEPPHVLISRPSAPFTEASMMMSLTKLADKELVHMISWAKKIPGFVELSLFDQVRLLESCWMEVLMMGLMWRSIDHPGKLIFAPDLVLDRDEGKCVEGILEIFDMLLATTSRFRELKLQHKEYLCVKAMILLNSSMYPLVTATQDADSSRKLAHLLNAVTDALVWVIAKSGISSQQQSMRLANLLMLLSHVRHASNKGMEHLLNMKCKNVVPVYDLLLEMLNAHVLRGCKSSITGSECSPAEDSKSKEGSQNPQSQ
Outline: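 Ratiometric beta-lactamase FRET read-out came after 2 h substrate loading at room temperature. It followed 16 h compound treatment at 37C of GripTite HEK293T cells carrying a UAS-bla reporter, plated in 2% charcoal-stripped FBS medium.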

[9] = molecular target: Estrogen receptor beta (Homo sapiens) (UniProt Q92731); experiment: qHTS assay to identify small molecule antagonists of the estrogen receptor beta (ER-beta) signaling pathway (AID 1259378; active = well fitted inhibition curve with a large enough effect in the signal ratio in the repeat runs, not every such curve was filed as active; the % refers to the signal ratio; also: potency is read from the fitted curve at half-maximal effect)
Outline: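 ER-beta-UAS-bla HEK293T cells in 2% charcoal-stripped FBS medium treated with compound plus 1nM final 17-beta-estradiol for 16 hr at 37C. Beta-lactamase reporter read by FRET substrate fluorescence after 2 hours at room temperature.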

[10] = qHTS assay to identify small molecule agonists of the androgen receptor (AR) signaling pathway in the presence of an antagonist - cell viability counter screen (AID 1259379);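 also: MDA-kb2 human breast cancer cells carrying an MMTV luciferase reporter; series mostly up to about 92 µM; nearly all actives have a fitted effect of over 25% in size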
Outline: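 MDA-kb2 viability measured by CellTiter-Fluor fluorescence in the same wells as the luciferase signal; nilutamide 3.0uM final; 15-point compound titration; 16 hr at 37C.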

[11] = qHTS assay to identify small molecule agonists of the estrogen receptor beta (ER-beta) signaling pathway - cell viability counter screen (AID 1259380); also: nearly all actives have a fitted effect of over 30% in size; also: potency is read from the fitted curve at half-maximal effect
Outline: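 Measured: luminescence from CellTiter-Glo after 30 min at room temperature, added to wells already read for the LiveBLAzer FRET reporter (2 hr substrate); ER-beta-UAS-bla HEK293T cells had 16 hr compound treatment at 37C, 5% CO2.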

[12] = molecular target: Androgen receptor (Homo sapiens) (UniProt P10275); experiment: qHTS assay to identify small molecule agonists of the androgen receptor (AR) signaling pathway in the presence of an antagonist (AID 1259381; calls by dose curve; also: nearly all actives have a fitted effect of over 15% in size)
Sequence of Androgen receptor (Homo sapiens) (P10275 whole entry, looked up): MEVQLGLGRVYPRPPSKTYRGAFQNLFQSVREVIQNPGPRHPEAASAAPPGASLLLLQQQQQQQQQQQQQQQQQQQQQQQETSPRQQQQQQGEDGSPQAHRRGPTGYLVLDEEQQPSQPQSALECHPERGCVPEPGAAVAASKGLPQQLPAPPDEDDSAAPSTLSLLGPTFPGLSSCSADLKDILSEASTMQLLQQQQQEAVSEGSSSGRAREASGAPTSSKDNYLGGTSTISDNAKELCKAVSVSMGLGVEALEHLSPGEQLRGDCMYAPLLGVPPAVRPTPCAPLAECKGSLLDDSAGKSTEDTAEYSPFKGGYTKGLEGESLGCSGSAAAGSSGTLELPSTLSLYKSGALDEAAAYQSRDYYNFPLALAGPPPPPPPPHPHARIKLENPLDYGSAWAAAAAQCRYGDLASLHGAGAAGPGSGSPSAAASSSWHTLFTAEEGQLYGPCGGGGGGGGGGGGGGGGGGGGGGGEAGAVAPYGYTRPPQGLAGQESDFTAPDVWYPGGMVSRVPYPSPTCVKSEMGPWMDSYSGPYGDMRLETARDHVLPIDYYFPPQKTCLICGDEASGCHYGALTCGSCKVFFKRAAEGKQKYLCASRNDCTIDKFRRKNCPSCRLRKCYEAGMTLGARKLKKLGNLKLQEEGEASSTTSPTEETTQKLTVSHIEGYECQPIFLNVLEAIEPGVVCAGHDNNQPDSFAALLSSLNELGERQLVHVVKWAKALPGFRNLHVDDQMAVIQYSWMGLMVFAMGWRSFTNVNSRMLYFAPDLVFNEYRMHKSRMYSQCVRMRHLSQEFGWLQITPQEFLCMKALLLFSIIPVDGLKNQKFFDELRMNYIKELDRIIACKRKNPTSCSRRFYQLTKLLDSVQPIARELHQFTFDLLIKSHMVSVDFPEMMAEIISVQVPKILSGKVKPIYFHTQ
Outline: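 Luminescent ONE-Glo read, 30min at room temperature, follows 16hr compound exposure (15 concentrations) of MDA-kb2 cells at 37C, 0% CO2, with nilutamide added at 3.0uM final.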

[13] = qHTS assay to identify small molecule antagonists of the estrogen receptor beta (ER-beta) signaling pathway - cell viability counter screen (AID 1259382); also: series mostly up to about 92 µM; nearly all actives have a fitted effect of over 55% in size
Outline: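 Readout: luminescence, CellTiter-Glo, same wells as bla assay. System: ER-beta-UAS-bla GripTite HEK293T, 2% charcoal-stripped FBS. Exposure: compounds plus 1nM 17-beta-estradiol, 16 hr, 37C.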

[14] = qHTS assay to identify small molecule agonists or antagonists of the thyroid stimulating hormone receptor (TSHR) signaling pathway - wild type cell line counter screen (AID 1259384; calls by dose curve)
Outline: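 Wild-type Hek293 cells, 800/well, 18 h at 37C, then compound with Ro20-1724 for 30 min RT. cAMP by HTRF (cAMP-d2/anti-cAMP cryptate), 1 h RT, fluorescence read. 15 concentrations, triplicates.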

[15] = molecular target: Thyrotropin receptor (Homo sapiens) (UniProt P16473); experiment: qHTS assay to identify small molecule antagonists of the thyroid stimulating hormone receptor (TSHR) signaling pathway (AID 1259385; calls by dose curve; also: nearly all actives have a fitted effect of over 20% in size)
Sequence of Thyrotropin receptor (Homo sapiens) (P16473 whole entry, looked up): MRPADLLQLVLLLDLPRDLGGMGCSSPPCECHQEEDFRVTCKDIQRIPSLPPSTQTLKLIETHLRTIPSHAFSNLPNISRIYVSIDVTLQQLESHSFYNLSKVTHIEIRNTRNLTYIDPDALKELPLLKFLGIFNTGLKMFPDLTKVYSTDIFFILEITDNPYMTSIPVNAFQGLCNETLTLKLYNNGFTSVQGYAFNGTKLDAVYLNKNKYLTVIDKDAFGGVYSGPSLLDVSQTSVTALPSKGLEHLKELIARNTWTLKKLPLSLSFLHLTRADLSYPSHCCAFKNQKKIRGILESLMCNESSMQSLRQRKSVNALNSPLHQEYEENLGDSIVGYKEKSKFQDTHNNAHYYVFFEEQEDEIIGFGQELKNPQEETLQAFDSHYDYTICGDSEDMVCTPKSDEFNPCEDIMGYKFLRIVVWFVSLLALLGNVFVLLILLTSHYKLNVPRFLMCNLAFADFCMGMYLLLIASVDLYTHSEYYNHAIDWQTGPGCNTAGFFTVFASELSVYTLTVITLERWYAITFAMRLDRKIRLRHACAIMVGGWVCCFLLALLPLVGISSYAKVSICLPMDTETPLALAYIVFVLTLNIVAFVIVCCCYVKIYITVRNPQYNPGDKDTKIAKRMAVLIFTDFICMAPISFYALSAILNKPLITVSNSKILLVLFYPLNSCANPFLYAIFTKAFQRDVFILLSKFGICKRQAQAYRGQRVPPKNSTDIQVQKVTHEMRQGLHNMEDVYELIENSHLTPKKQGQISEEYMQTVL
Outline: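 TSHR-HEK293 cells (800/well) plated 18 h, then compounds with Ro20-1724 and TSH at 1.5 ng/mL final, 30 min at room temperature. cAMP quantified by HTRF (cAMP-d2/anti-cAMP-cryptate, 1 h); 15 concentrations in triplicate.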

[16] = qHTS assay to identify small molecule antagonists of the sonic hedgehog signaling (Shh) pathway (AID 1259369; calls by dose curve; also: nearly all actives have a fitted effect of over 45% in size; also: potency is read from the fitted curve at half-maximal effect)
Outline: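 NIH/3T3 stable Gli1-Luc clone, 2,000 cells/well, 4hr settle; cpd + conditioned medium 24hr; Luc reagent 30min RT; luminescence.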

[17] = qHTS assay to identify small molecule phospholipidosis (PLD) inducers (AID 1259344; active = well fitted curve in the direction sought with a large enough effect; an effect the other way counts as inactive or inconclusive)
Outline: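 Read-out is LipidTOX Red fluorescence (ex 595/em 615) imaged in HepG2 cells after 24 h compound exposure at 37 C, with Hoechst nuclear counterstain (ex 352/em 461) allowing per-cell normalisation.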

[18] = molecular target: Estrogen receptor (Homo sapiens) (UniProt P03372); experiment: qHTS assay to identify small molecule agonists of the estrogen receptor alpha (ER-alpha) signaling pathway in the presence of an antagonist (AID 1259383; calls by dose curve; also: top concentration of the series differs between compounds; nearly all actives have a fitted effect of over 15% in size)
Sequence of Estrogen receptor (Homo sapiens) (P03372 whole entry, looked up): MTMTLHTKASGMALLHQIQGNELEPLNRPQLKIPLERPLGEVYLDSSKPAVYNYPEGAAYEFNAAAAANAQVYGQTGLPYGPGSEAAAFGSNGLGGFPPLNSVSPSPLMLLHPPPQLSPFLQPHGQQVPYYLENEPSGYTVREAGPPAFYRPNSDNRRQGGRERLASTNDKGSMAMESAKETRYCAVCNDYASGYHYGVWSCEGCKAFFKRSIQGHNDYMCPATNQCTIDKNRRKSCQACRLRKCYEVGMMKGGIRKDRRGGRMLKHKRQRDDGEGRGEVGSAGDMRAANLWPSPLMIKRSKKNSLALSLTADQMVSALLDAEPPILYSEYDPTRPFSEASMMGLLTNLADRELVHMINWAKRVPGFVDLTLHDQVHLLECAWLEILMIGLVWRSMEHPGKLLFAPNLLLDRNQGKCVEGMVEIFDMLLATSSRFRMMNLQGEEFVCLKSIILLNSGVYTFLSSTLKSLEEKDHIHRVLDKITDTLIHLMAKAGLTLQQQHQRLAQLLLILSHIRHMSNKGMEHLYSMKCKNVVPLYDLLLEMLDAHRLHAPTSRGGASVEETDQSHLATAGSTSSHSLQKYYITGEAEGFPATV
Outline: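 Quantitative HTS confirmation: compounds titrated at 15 concentrations onto estrogen-deprived VM7Luc4E2 cells carrying a four-ERE luciferase construct, with ICI-182,780 present at 10.0nM final. Signal is luminescence after 22hr exposure.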

Row | SMILES | outcome [1] | outcome [2] | Potency [3] | outcome [4] | Potency [5] | Potency [6] | outcome [7] | outcome [8] | Potency [9] | Potency [10] | Potency [11] | Potency [12] | Potency [13] | Potency [14] | Potency [15] | Potency [16] | outcome [17] | Potency [18]
1 | c1ccc(N2CCNCC2)cc1 | inactive | inactive | inactive | inactive | inactive | inactive | inactive | inactive | inactive | inactive | inactive | inactive | inactive | inactive | inactive | – | – | –
2 | CC(C)[N+](=O)[O-] | inactive | inactive | inactive | inactive | inactive | inactive | – | – | – | inactive | inactive | – | inactive | inactive | inactive | inactive | – | –
3 | COc1ccc(C(=O)N2CCCC2=O)cc1 | inactive | inactive | inactive | – | inactive | inactive | – | – | – | inactive | inactive | – | inactive | inactive | inactive | inactive | inactive | –
4 | COc1cc(OC)nc(Sc2cccc(Cl)c2C(=O)O)n1 | inactive | inactive | inactive | inactive | inactive | inactive | inactive | – | – | inactive | inactive | – | inactive | inactive | inactive | inactive | – | –
5 | COC(=O)C(C)Oc1ccc(Oc2ccc(Cl)cc2Cl)cc1 (stereo unspecified) | inactive | inactive | inactive | inactive | inactive | inactive | inactive | inactive | inactive | inactive | inactive | – | inactive | inactive | inactive | inactive | – | –
6 | O=C(CCCN1CCC(n2c(=O)[nH]c3ccccc32)CC1)c1ccc(F)cc1 | inactive | inactive | inactive | inactive | inactive | – | inactive | – | – | – | – | inactive | – | inactive | – | – | inactive | inactive
7 | Nc1n[nH]c(N)n1 | inactive | inactive | inactive | inactive | inactive | inactive | inactive | inactive | inactive | – | inactive | – | – | inactive | inactive | inactive | – | –
8 | CN1CCN(C(=O)O[C@H]2c3nccnc3C(=O)N2c2ccc(Cl)cn2)CC1 | inactive | inactive | inactive | inactive | inactive | inactive | inactive | inactive | inactive | inactive | – | – | inactive | inactive | – | – | inactive | –
9 | O=C(CCN1CC1)OCC(CO)(COC(=O)CCN1CC1)COC(=O)CCN1CC1 | inactive | inactive | inactive | inactive | inactive | inactive | inactive | – | – | inactive | inactive | – | inactive | inactive | inactive | inactive | – | –
10 | COc1ccc2c(c1OC)CN1CCc3cc4c(cc3C1C2)OCO4 (stereo unspecified) | inactive | inactive | inactive | inactive | inactive | inactive | inactive | – | – | inactive | 9.44 µM (active) | inactive | – | inactive | inactive | – | inactive | inactive
11 | CN(C)CCc1ccc(O)cc1 | inactive | inactive | inactive | inactive | inactive | inactive | inactive | – | – | inactive | inactive | – | – | inactive | inactive | – | inactive | –
12 | COc1cc(OC)nc(Oc2cccc(Oc3nc(OC)cc(OC)n3)c2C(=O)O)n1 | inactive | inactive | inactive | inactive | inactive | inactive | inactive | – | inactive | inactive | inactive | inactive | inactive | – | – | – | – | –
13 | CCOP(=O)(OCC)OP(=O)(OCC)OCC | inactive | inactive | inactive | inactive | inactive | inactive | inactive | – | inactive | inactive | inactive | inactive | inactive | inactive | – | inactive | – | –
14 | CC1=NNC(=O)N(/N=C/c2cccnc2)C1 | inactive | inactive | inactive | inactive | inactive | inactive | inactive | – | inactive | inactive | – | – | inactive | inactive | – | inactive | – | –
15 | CCCCOC(=O)c1ccccc1C(=O)O | inactive | inactive | inactive | inactive | inactive | inactive | inactive | inactive | inactive | inactive | – | inactive | inactive | inactive | inactive | – | – | –
16 | ClCC(Cl)Cl | inactive | inactive | inactive | inactive | inactive | inactive | inactive | – | – | inactive | inactive | – | inactive | inactive | inactive | inactive | – | –
17 | O=[N+]([O-])c1cccc(O)c1 | inactive | inactive | inactive | inactive | inactive | inactive | inactive | – | – | inactive | inactive | – | inactive | inactive | inactive | inactive | – | –
18 | CC(C)(C)OC(=O)c1ncn2c1[C@@H]1CCCN1C(=O)c1c(Br)cccc1-2 | inactive | inactive | inactive | – | inactive | inactive | inactive | – | inactive | – | – | – | inactive | inactive | – | – | inactive | –
19 | O=NN1CCCCC1 | inactive | inactive | inactive | inactive | inactive | inactive | inactive | – | inactive | inactive | inactive | inactive | inactive | inactive | inactive | inactive | – | –
20 | CC1COC2(c3ccccc3Cl)c3cc(Cl)ccc3NC(=O)CN12 (stereo unspecified) | inactive | inactive | inactive | inactive | inactive | inactive | inactive | inactive | 26.6 µM (active) | inactive | – | inactive | inactive | inactive | inactive | 29.8 µM (active) | – | inactive
